Compound activity (PubChem BioAssay)
A selection: hits, their analogues and other compounds. The true share with any hit is near 4.8%.
Beta apoptosis – blocks beta cell apoptosis. AID 435005. protection from apoptosis, % (test concentration not listed). 0.8% of 300,000 active. INS-1E cytokine-induced death, ATP luminescence, 48 h; percent of positive-control rescue, neutral wells zero;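 active means Every replicate reaches about 75%, or at least half do and their mean reaches it too, limit read from the data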;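 further: higher means more ATP so stronger rescue from cytokine killing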
MPTP block – blocks calcium-induced mitochondrial swelling | isolated mouse mitochondria, Ca2+ swelling absorbance, 30 min | inhibition, % at 10 µM | 1.4% of 360,000 active;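 active means inhibition of 50% or more, scaled per plate between neutral and stimulator controls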
Mdm2-MdmX inh – inhibitors of human Mdm2/MdmX interaction. inhibition, % at 8 µM. 3% of 330,000 active. AID 485346. O15151+Q00987. SaOS-2 split-luciferase Mdm2/MdmX complementation, luminescence;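 active means inhibition of at least 50% at 8 µM in the primary screen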
Target sequence (O15151 whole entry, looked up): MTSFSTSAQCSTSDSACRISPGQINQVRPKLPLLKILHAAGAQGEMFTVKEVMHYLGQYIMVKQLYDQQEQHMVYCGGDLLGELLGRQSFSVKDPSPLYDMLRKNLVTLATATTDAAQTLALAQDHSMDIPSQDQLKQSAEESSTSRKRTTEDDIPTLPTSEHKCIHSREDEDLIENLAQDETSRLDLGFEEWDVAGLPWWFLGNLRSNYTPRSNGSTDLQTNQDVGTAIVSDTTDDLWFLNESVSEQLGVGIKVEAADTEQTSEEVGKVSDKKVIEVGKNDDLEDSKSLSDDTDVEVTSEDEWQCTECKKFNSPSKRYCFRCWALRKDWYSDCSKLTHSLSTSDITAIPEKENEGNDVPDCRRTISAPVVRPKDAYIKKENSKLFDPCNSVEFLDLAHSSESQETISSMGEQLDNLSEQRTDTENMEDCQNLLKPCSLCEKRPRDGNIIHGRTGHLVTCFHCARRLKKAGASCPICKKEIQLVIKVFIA
Target sequence (Q00987 whole entry, looked up): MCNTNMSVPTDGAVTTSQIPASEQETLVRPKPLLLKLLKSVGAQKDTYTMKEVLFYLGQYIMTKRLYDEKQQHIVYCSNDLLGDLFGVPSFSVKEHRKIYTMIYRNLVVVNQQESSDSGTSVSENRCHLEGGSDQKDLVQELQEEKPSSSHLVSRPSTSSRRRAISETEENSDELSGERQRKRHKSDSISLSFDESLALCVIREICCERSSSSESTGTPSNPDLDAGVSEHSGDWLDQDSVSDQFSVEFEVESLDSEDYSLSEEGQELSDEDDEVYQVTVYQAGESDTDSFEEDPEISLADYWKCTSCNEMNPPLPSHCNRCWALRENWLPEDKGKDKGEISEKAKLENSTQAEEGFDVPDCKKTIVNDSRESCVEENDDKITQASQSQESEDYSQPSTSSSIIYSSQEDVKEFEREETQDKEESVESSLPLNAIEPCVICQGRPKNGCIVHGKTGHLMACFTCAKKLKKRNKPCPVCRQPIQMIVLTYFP
Calb FLC – affects C. albicans growth with fluconazole; C. albicans CaCi-2 (fluconazole-resistant clinical isolate) + fluconazole, Alamar Blue growth, 48 h; growth inhibition, % (concentration not given with the values); 0.57% of 300,000 active; AID 1979;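 active means growth inhibition above about 58% in most replicates, limit read from the data, passing the limit was not always enough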;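 further: all wells also contain fluconazole at 8 µg/ml as a sub-toxic cotreatment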
CSC inhib – cancer stem cell inhibition. inhibition, % at 7.5 µM. 1.1% of 300,000 active. cancer stem cell-like cells viability, luminescence; in the data active means inhibition above about 75%; tested in HMLE shEcad cells
Mdm2 MdmX conf – human Mdm2/MdmX binding inhibition, confirmed; shares compounds with Mdm2-MdmX inh; luminescent assay; inhibition, % at 8 µM; 55% of 10,000 active; AID 489028; in the data active means inhibition above about 40%
Full FLuc ctr – inhibits full-length luciferase, flagging false Mdm2/MdmX hits. 77% of 6,200 active. shares compounds with Mdm2-MdmX inh. inhibition, % at 8 µM. AID 504607. SaOS-2 full-length luciferase counterscreen, luminescence;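 active means mean inhibition at 8 µM reaching about 37%, which flags the compound as non-specific, limit read from the data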;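 further: p53-null SaOS-2 cells with luciferase driven by a doxycycline-inducible promoter; compound on cells about two nights before reading with doxycycline added after day one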
Hits are given with their value; 0 = inactive; ? = inconclusive; - = no result shown.

SMILES	Beta apoptosis	MPTP block	Mdm2-MdmX inh	Calb FLC	CSC inhib	Mdm2 MdmX conf	Full FLuc ctr
O=C1NC[C@@H](CCCCN2C[C@H](Cc3ccccc3)N(CCc3ccccc3)C(=O)C2=O)N(CCc2ccccc2)C1=O	-	0	-	-	-	-	-
CSc1ccc(/C=C(\C#N)C(=O)NC2CCCCC2C)cc1 (stereo not drawn)	0	0	0	0	0	-	-
COc1ccc(NS(=O)(=O)c2cc(NC(=O)c3cc(F)c(F)cc3Cl)ccc2N2CCOCC2)cc1	0	0	51.4	-	0	0	-
O=C(/C=C/c1ccc2c(c1)OCO2)Nc1nc2ccc(F)cc2s1	0	0	73	0	0	0	-
COc1ccccc1NS(=O)(=O)c1ccc(O)c(C(=O)OCC(=O)Nc2ccccc2F)c1	0	0	0	0	0	-	-
CCN(Cc1ccc(OC)c(F)c1)C(=O)CCl	0	0	89.0	0	0	63.1	0
CCc1nc2ccc(C(=O)Nc3ccc4c(c3)OCC(=O)N4)cn2c1N(C)Cc1nccn1C	-	0	-	-	-	-	-
Cn1nc([N+](=O)[O-])nc1Sc1nnc(-c2ccccc2)o1	0	0	100	0	0	76	52
O=C(NCCc1c[nH]c2ccccc12)C(=O)NCC1OCCN1S(=O)(=O)c1ccccc1 (stereo not drawn)	0	0	0	0	0	-	-
COc1ccc(NS(=O)(=O)c2ccc(O)c(C(=O)OCC(=O)NC(C)C3CC4CCC3C4)c2)cc1 (stereo not drawn)	-	0	0	0	-	-	-
COc1ccccc1N1CCN(C(=O)c2ccc3nc(-c4ccco4)c(-c4ccco4)nc3c2)CC1	0	0	54	0	0	0	-
Cc1cccc(C(=O)Nc2ccc(C(=O)/C=C/c3ccncc3)cc2)c1	0	0	97	0	0	0	-
CCCCCCSc1cccc(-c2nc3ccc(Cl)cn3c2NCCCC)c1	-	0	-	-	-	-	-
N/N=C1\CCCc2c1[nH]c1ccc([N+](=O)[O-])cc21	0	0	0	0	0	-	-
CCCc1cnc(NCCNCC(O)COc2ccc(Cl)c(Cl)c2)nc1 (stereo not drawn)	0	0	55.6	0	0	0	-
Cc1ccc(C2=C(O)c3ccccc3C(=O)C2=O)cc1	-	0	0	0	0	-	-
CC(C)(C)OC(=O)C(Oc1ccccc1[N+](=O)[O-])C(=O)OC(C)(C)C	-	0	-	-	-	-	-
COC(=O)Nc1nc(C)c(C(=O)c2ccccc2)s1	0	0	0	0	0	-	-
CC(C)CCNC(=O)C1CCC(CNc2c(N3CCCC3)c(=O)c2=O)CC1 (stereo not drawn)	0	0	0	0	0	-	-
COc1ccc(NC(=O)CN2CCN(c3c(C)cc(C)cc3C)CC2)cc1	0	0	0	0	0	-	-
COc1cc(C)ccc1S(=O)(=O)NC(=O)C1(C)CCN1C(=O)c1ccc(C2CCCCC2)cc1 (stereo not drawn)	-	0	-	-	-	-	-
NNc1nc2sc3c(c2c(=O)n1C1CCCCC1)CCN(Cc1ccccc1)C3	0	0	55	0	0	0	-
O=C1c2cccc3c([N+](=O)[O-])ccc(c23)C(=O)N1c1nccs1	0	0	92.4	0	79.4	90.2	0
Cn1c(N/N=C/c2cccs2)cc(=O)n(C)c1=O	0	0	0	0	0	-	-
COc1cc2c(cc1OC)C(C)N(C(=O)c1cc(C)on1)CC2 (stereo not drawn)	0	0	60.6	0	0	67.5	82.0
SMILES	Beta apoptosis	MPTP block	Mdm2-MdmX inh	Calb FLC	CSC inhib	Mdm2 MdmX conf	Full FLuc ctr
O=C(C#Cc1ccccc1)c1ccc([N+](=O)[O-])cc1	-	0	96.7	0	-	82.0	57.7
CC1(C)CC(=O)C2=C(C1)N1C(=C(C#N)C2c2ccc(Cl)cc2)N=C(N)c2ccccc21 (stereo not drawn)	0	0	56	0	0	0	-
C/C(=N\NC(=O)c1nnn(-c2nonc2N)c1-c1cccs1)c1ccc(O)cc1	0	0	0	0	0	-	-
CC(=O)Nc1nonc1-c1nc2ccccc2n1CCC(C)C	0	0	56	0	0	50	45
CN1CCCCC1CCN1c2ccccc2Sc2ccc(S(C)=O)cc21 (stereo not drawn)	0	0	0	0	0	-	-
NCC(c1ccc(Cl)cc1Cl)c1c[nH]c2ccccc12 (stereo not drawn)	0	0	65	80	95	0	-
CC(=O)c1sc(NC(=O)c2ccccc2F)nc1-c1ccccc1	0	0	0	0	0	-	-
CN(C(=O)CSc1ncnc2sccc12)c1c(N)n(Cc2ccccc2)c(=O)[nH]c1=O	0	0	0	0	0	-	-
CCOC(=O)CSc1cccc2cccnc12	0	0	77	0	0	0	-
Cc1cc(C)c(C)c(S(=O)(=O)NC(C(=O)NCCc2ccco2)C(C)C)c1C (stereo not drawn)	0	0	0	-	0	-	-
Cc1[nH]c2ccccc2c1C(=O)c1cc(Cc2ccccc2)sc1N	-	0	-	-	-	-	-
COc1ccc(C(=O)N/C(=C\c2ccc(-c3cccc([N+](=O)[O-])c3)o2)C(=O)NCCCN2CCOCC2)cc1	-	0	-	-	-	-	-
CCCn1c(N)c(Sc2ccc(C)cc2)c(=O)n(CCC)c1=O	0	0	0	0	0	-	-
COc1ccc(NC(=O)c2sc(=O)n(Cc3ccc(F)c(Cl)c3)c2C)cc1OC	-	0	-	-	-	-	-
COc1ccccc1C(=O)NNC(=O)c1ccccc1	-	0	0	0	0	-	-
Oc1ccc(Nc2nc3ccccc3nc2Nc2ccc(O)cc2)cc1	-	0	100.4	0	77.9	0	-
CCN1CCN(Cc2ccc(NC(=O)c3cc(NC(=O)c4cc(-c5ccc(OC)cc5)n[nH]4)cc(OC)c3)cc2C(F)(F)F)CC1	0	0	94.7	0	?	0	-
CCCCCCCc1c(C)nc(N2CCOCC2)[nH]c1=O	0	0	0	0	0	-	-
Cc1cc(C(=O)Nc2ccc(Cl)cc2)c(C)n1-c1ccccc1	-	0	89	0	0	89	0
COc1ccc(C2=Nn3c(nnc3-c3ccco3)SC2)cc1OC	0	0	55	0	0	0	-
CCN1CCN(c2cc(C)c3cc(NC(=O)c4ccc(C)c(C)c4)ccc3n2)CC1	0	0	67	0	0	0	-
COc1ccccc1C(CCNCc1ccccc1)c1ccc(OC(C)C)cc1 (stereo not drawn)	0	0	61	0	0	0	-
OC[C@@H]1CN(Cc2ccc3c(c2)OCO3)C[C@H](n2cnc3c(NC4CC4)ncnc32)O1	-	0	-	-	-	-	-
O=C(c1ccc(Cl)cc1)C1CCN(Cc2ccccc2)CC1	0	0	0	0	0	-	-
CCOC(=O)C1CCN(Cc2ccc(O)c3ncccc23)CC1	85	0	81	112	0	62	50
O=S(=O)(c1ccc(Br)cc1)c1cnc2ccccc2n1	0	0	50	0	0	0	-
CCn1c(=O)c(C(=O)NCCCc2ccccc2)c(O)c2ccccc21	0	0	0	0	0	-	-
